For 65 molecules, Potency and activity change, negative = cytotoxicity results are on record in PubChem BioAssay (Tox21).

This assay in a line: p53 small molecule agonists, cell-based qHTS assay with rat liver microsomes: qHTS cell viability counter screen (AID 1963580). Note: nearly all actives have a fitted effect of over 45% in size. The gist of the method:
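Luminescent ATP readout (CellTiter-Glo, 30 min at room temperature) reports viability of p53RE-bla HCT-116 cells after 16 h at 37 C with test compounds under metabolic activation by rat liver microsomes and NADPH at 0.5 mg/mL final each.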

“And” between values parts separate entries of the source, which are not always exact repeats. Equal values may be shown once. Inconclusive results are not listed. Entries that show only a call come without a potency. Some structures have more than one record in an assay (separate samples or runs), and their calls can disagree. The source made the active and inactive calls. Calls come from the whole dose curve.
Potency is the fitted concentration of half-maximal effect.

As to `CCc1ccc(C=O)cc1`, the Potency entry was “inactive”.

As to `C[N+]1([O-])CCOCC1`, the Potency entry is “inactive”.

Regarding `CC(=O)Nc1ccc(N=Nc2cc(C)ccc2O)cc1`, the Potency entry is “inactive”.

On to `CC(C)(c1cc(Br)c(OCC(Br)CBr)c(Br)c1)c1cc(Br)c(OCC(Br)CBr)c(Br)c1` (stereo not given), for which the Potency entry was “inactive”.

As for `C=C(C)C(=O)OCCC[Si](Cl)(Cl)Cl`, the Potency entry is “inactive”.

As for `O=C(O)CONC(=O)c1ccccc1`, the Potency result was “inactive”.

Turning to `CCc1ccc(Br)cc1`, the Potency entry was “inactive”.

In the case of `CCOCCOCC`, the Potency result is “inactive”.

As to `C1=COCCC1`, the Potency entry was “inactive”.

For `O[C@@H]([C@H](O)[C@H](O)CBr)[C@H](O)CBr`, the Potency entry was “inactive”.

Turning to `O=C1OC(=O)c2ccccc21`, the Potency entry is “inactive”.

On to `CCCCCCCCC1CCC(=O)O1` (stereo not given), for which the Potency result is “inactive”.

Consider `NCC1(Cc2noc(=O)[nH]2)CCCCC1`, for which the Potency result was “inactive”.

For `CC(C)(C)C(=O)OCOC(=O)C1N2C(=O)CC2S(=O)(=O)C1(C)C` (stereo not given), the Potency entry is “inactive”.

Regarding `Cc1ccc(C(=O)c2cc(O)c(O)c([N+](=O)[O-])c2)cc1`, the Potency entry is “inactive”.

Turning to `O=C(O)c1cc(O)c(O)c(O)c1`, the Potency result is “inactive”.

`CC(C)CC(O)Cc1ccccc1` (stereo not given): the Potency entry was “inactive”.

As to `OCC1(CO)COCOC1`, the Potency result is “inactive”.

With `CC(=O)N(O)CCCCCNC(=O)CCC(=O)N(O)CCCCCNC(=O)CCC(=O)N(O)CCCCCN`, the Potency entry is “inactive”.

On to `Cc1cc(C)cc(OCC2CNC(=O)O2)c1` (stereo not given), for which the Potency entry is “inactive”.

On to `CCCCCCCCOC(=O)CCCCCCCCC(=O)OCCCCCCCC`, for which the Potency entry is “inactive”.

`CCCCCCCCCCCCCC`: the Potency result was “inactive”.

On to `Cc1occc1S`, for which the Potency result was “inactive”.

Turning to `NC(=O)c1ncn([C@@H]2O[C@H](CO)[C@@H](O)[C@H]2O)c1O`, the Potency entry was “inactive”.

Turning to `O=C(O)CN(CCN(CC(=O)O)CC(=O)O)CCN(CC(=O)O)CC(=O)O`, the activity change, negative = cytotoxicity was -9.7% [at 13.5 µM] (inactive).

Take `O=C(c1ccc2c(c1)C(=O)OC2=O)c1ccc2c(c1)C(=O)OC2=O`: the Potency entry was “inactive”.

As to `CCCCCCOC(=O)CC`, the Potency result was “inactive”.

For `CCO/C([O-])=N/c1c[n+](N2CCOCC2)no1`, the Potency result was “inactive”.

As to `CCO[Si](CCCN=C=O)(OCC)OCC`, the Potency entry was “inactive”.

For `Oc1ccc(O)c2c(O)cccc12`, the Potency result is “inactive”.

For the molecule `CCOCOCC`, the Potency entry was “inactive”.

On to `COCc1ccc(COC)cc1`, for which the Potency result was “inactive”.

As to `CCc1cnc(C(=O)O)c(C(=O)O)c1`, the Potency result was “inactive”.

As for `CCCCCCCC(OC)OC`, the Potency entry is “inactive”.

For the molecule `CCN(CC#N)c1cccc(C)c1`, the Potency entry is “inactive”.

In the case of `CC(=O)O[C@@H]1C[C@@H]2CC[C@@]1(C)C2(C)C`, the Potency result is “inactive”.

Consider `CCCCCC(=O)O[C@]1(C(C)=O)CC[C@H]2[C@@H]3CCC4=CC(=O)CC[C@]4(C)[C@H]3CC[C@@]21C`, for which the Potency entry was “inactive”.

Consider `CCCCCCCCCOCC1CO1` (stereo not given), for which the Potency entry was “inactive”.

Take `CC(=O)NCCO`: the Potency entry was “inactive”.

Regarding `CC(C)c1cc2c(cc1S(=O)(=O)O)[C@@]1(C)CCC[C@@](C)(C(=O)O)[C@@H]1CC2`, the Potency entry was “inactive”.

Consider `CC/C=C\CCO`, for which the Potency result is “inactive”.

Consider `CCC(=O)OC(C)(C)C1CC=C(C)CC1` (stereo not given), for which the Potency result was “inactive”.

On to `COc1cc(C(=S)N2CCOCC2)ccc1O`, for which the Potency result was “inactive”.

In the case of `NC(=O)c1ccc([N+](=O)[O-])cc1`, the Potency entry is “inactive”.

`O=S(=O)(O)CCCN1CCOCC1`: the Potency result was “inactive”.

`NCCO`: the Potency result is “inactive and 32.4 µM (active)”.

`CCOC(=O)[C@H](CCc1ccccc1)N[C@@H](C)C(=O)N1Cc2ccccc2C[C@H]1C(=O)O`: the Potency result was “inactive”.

For the molecule `C=COCCCC`, the Potency entry is “inactive”.

For the molecule `NC(=S)N/N=C/c1cccnc1`, the Potency entry is “inactive”.

For the molecule `N#[N+]c1ccc2c(S(=O)(=O)[O-])cccc2c1O`, the Potency result is “inactive”.

As to `CC(=O)O[C@H](CC(=O)[O-])C[N+](C)(C)C`, the Potency entry is “inactive”.

As for `CCCCCCCCc1ccc(Nc2ccc(CCCCCCCC)cc2)cc1`, the Potency entry was “inactive”.

As to `CCOCCOCCOCCO`, the Potency entry is “inactive”.

On to `COc1ccc(C)cc1`, for which the Potency result was “inactive”.

As for `CCCCCCCCCCCC(=O)OCC(C)OC(=O)CCCCC(=O)O` (stereo not given), the Potency entry was “inactive”.

In the case of `CC(=O)N1CCN(c2ccc(O)cc2)CC1`, the Potency result is “inactive”.

As for `NNS(=O)(=O)c1ccc(Oc2ccc(S(=O)(=O)NN)cc2)cc1`, the Potency result is “inactive”.

Regarding `CN(CCOc1ccc(CC2SC(=O)NC2=O)cc1)c1ccccn1` (stereo not given), the Potency entry is “inactive”.

For `CCCCC(CC)COC(=O)c1ccc(O)cc1` (stereo not given), the Potency is 45.8 µM (active).

For the molecule `CCCCCCCCCCCCCCCCI`, the activity change, negative = cytotoxicity was -2.18% [at 13.5 µM] (inactive).

Regarding `NC(=O)CCCCC(N)=O`, the Potency result was “inactive”.

As for `COc1cccc(OC)c1C(=O)O`, the Potency entry was “inactive”.

`O=C(CCNNC(=O)c1ccncc1)NCc1ccccc1`: the Potency result was “inactive”.

On to `CC(=O)[C@H]1CC[C@H]2[C@@H]3CCC4=CC(=O)CC[C@]4(C)[C@H]3CC[C@]12C`, for which the Potency result was “inactive”.

Regarding `N#CC1(O)CCCCC1`, the Potency entry was “inactive”.
